Measurements taken from PubChem BioAssay AID493216 (National Center for Advancing Translational Sciences (NCATS), 2011).
Active and inactive are the calls of the source. Calls come from the whole dose curve.

Target: Polyunsaturated fatty acid lipoxygenase ALOX12 (Homo sapiens) (UniProt P18054)
Test: Inhibitors of 12-hLO (12-human lipoxygenase): Cuvette-Based Hit Assay for Validation of Followup Compounds
Details: purified 12-hLO, cuvette absorbance 234 nm
Procedure: The enzyme activity of 12-hLO was determined by a direct measurement of product formation by monitoring the absorbance at 234 nm in a 2 mL cuvette. IC50 values of inhibitors were obtained by measuring the enzymatic rate at a variety of concentrations (Carroll et al, Segraves et al). This assay was used to validate actives or inconclusive putative inhibitors identified in the primary screen (see related BioAssay AIDs). Assay Provider: Holman, T.R., University of California, Santa Cruz Screening Center PI: Austin, Christopher P. Screening Center: NIH Chemical Genomics Center
For control experiments, 2 mL of substrate buffer (10 uM arachidonic acid / 25 mM HEPES / 0.01% (v/v) Triton X-100, pH 8.0) was aliquoted in a cuvette with a magnetic stir bar. After equilibrium was ensured, an aliquot of inhibitor solvent was added (DMSO), and equilibrium was once again assured. The reaction was started by adding enzyme to the cuvette and the reaction was followed until completed. The inhibition experiments were performed as above, except the actual inhibitory compound was added instead of vehicle. To achieve an IC50, typically 5 concentrations of the inhibitor were studied. If the inhibitor concentration was constant, then five different reaction volumes were used. Step \ Parameter \ Value \ Description 1; UV-Vis; 234 nm; Equilibration 2; Reagent; 2 mL; Substrate buffer 3; UV-Vis; 234 nm; Equilibration 4; Reagent; varies; Compound 5; UV-Vis; 234 nm; Equilibration 6; Reagent; 50-200 nM; Enzyme 12-hLO 7; UV-Vis; 234 nm; Enzymatic reaction Step \ Notes 1; Blank cuvette to air. 2; 10 uM AA, 25 mM HEPES, 0.01% Triton X-100, pH 8. 3; No change in absorbance ensured. 4; Compound vehicle or compound in various concentrations depending on potency. 5; No change in absorbance ensured. 6; Enzyme concentration to achieve reaction rate between 0.02 and 0.04 AU/s. 7; Enzymatic reaction visualized until completion.

Polyunsaturated fatty acid lipoxygenase ALOX12 (Homo sapiens), sequence (P18054 whole entry, looked up): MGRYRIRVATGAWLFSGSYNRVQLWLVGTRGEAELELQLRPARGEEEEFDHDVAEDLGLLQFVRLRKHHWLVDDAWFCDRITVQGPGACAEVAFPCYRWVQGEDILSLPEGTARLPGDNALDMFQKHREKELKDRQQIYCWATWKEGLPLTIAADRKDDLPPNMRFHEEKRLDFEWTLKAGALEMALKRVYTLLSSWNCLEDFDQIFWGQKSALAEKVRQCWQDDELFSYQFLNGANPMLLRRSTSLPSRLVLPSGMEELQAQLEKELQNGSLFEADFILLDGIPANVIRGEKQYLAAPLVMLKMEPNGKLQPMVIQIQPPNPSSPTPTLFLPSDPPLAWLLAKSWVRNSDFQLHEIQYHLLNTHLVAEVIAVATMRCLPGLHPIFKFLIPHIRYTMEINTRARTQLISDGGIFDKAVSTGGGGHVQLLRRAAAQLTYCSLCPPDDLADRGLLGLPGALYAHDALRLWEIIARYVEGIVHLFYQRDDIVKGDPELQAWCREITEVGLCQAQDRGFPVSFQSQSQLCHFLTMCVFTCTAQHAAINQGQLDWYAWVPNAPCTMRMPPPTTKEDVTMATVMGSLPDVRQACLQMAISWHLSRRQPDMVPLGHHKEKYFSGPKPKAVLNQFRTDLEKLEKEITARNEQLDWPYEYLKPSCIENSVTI

Potency, active:
CC1=NN(c2ccc(Cl)cc2)C(=O)C1C(c1ccccc1O)c1c(C)[nH]n(-c2ccc(Cl)cc2)c1=O (stereo unspecified) 18.9 µM
COc1ccc2nc(NC(=O)c3cccc(OCc4c(C)noc4C)c3)sc2c1 36.7 µM
Cc1ccc(C(=O)Nc2nnc(-c3ccco3)o2)cc1C 15.7 µM
Oc1ccc(Cl)cc1-c1cc(-c2ccco2)[nH]n1 21.5 µM
COc1cc(CNc2ccc(O)cc2)cc(Br)c1OCc1ccccc1F 24.1 µM
COc1ccc(/C=C/c2nc(-c3ccccc3O)n[nH]2)cc1 18.9 µM
CCOc1ccc(-c2[nH]ncc2Oc2cccc(OC)c2)c(O)c1 28.1 µM
Cc1ccc(S(=O)(=O)Nc2ccc(NC(=O)Nc3cccc(C(F)(F)F)c3)cc2)cc1 35 µM
COc1cccc(-c2cnc(NCc3cc(Cl)ccc3O)n2C)c1 32.7 µM
COc1ccc(NC2=NCC(Cc3ccc(Br)cc3)S2)cc1 (stereo unspecified) 36.6 µM
N#CC1=C(N)Oc2n[nH]c(-c3cccs3)c2C1C1CCCCC1 (stereo unspecified) 7.69 µM
